Measurements as given in PubChem BioAssay AID1159580 (chemical genetic matrix, 2015).
Several values for one entry are separate records, joined by “and”; a condition that tells them apart may be missing. Identical values can stand only once. Hit rate of the full screen: of about 5,500 compounds, about 2,000 (36%) were called active. Not shown: some 18% with an inconclusive outcome. Rule as the data show it: active = normalized growth mostly below about 0.91 (no sharp cut-off); inconclusive = no clear call, values can overlap the other calls; inactive = mostly above about 0.92. This is one part of the list.

Assay: chemical genetic growth profiling, strain panel (AID 1159580);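 also: tested at 20 µM; growth read once vehicle control cultures reached saturation at 30 °C; 1 = growth at the plate median or of vehicle wells; lower values mean less growth of the strain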
Details: S. cerevisiae deletion strains, growth OD

Measured: normalized growth

Cc1ccccc1N1C(=O)c2cc(S(N)(=O)=O)c(Cl)cc2NC1C (stereo not drawn)
inactive: locus YAL013W, strain DEP1, active compounds read low 0.989 | locus YAL021C, strain ccr4, active compounds read low 1 | locus YAL026C, strain drs2, active compounds read low 0.983 | locus YAL030W, strain snc1, active compounds read low 0.991 | locus YBL061C, strain skt5, active compounds read low 0.987 | locus YBR009C, strain hhf1, active compounds read low 1 | locus YBR021W, strain FUR4, active compounds read low 0.968 | locus YBR023C, strain chs3, active compounds read low 0.989 | locus YBR171W, strain sec66, active compounds read low 0.963 | locus YBR229C, strain ROT2, active compounds read low 0.982 | locus YBR231C, strain swc5, active compounds read low 0.987 | locus YBR279W, strain paf1, active compounds read low 0.996 | locus YCL011C, strain gbp2, active compounds read low 0.997 | locus YCL016C, strain dcc1, active compounds read low 1.03 | locus YCL029C, strain bik1, active compounds read low 0.979 | locus YCL069W, strain vba3, active compounds read low 0.996 | locus YCR088W, strain abp1, active compounds read low 0.978 | locus YDL005C, strain med2, active compounds read low 0.96 | locus YDL035C, strain GPR1, active compounds read low 1.01 | locus YDL040C, strain nat1, active compounds read low 0.986 | locus YDL074C, strain BRE1, active compounds read low 1.02 | locus YDL101C, strain DUN1, active compounds read low 0.985 | locus YDL134C, strain PPH21, active compounds read low 0.983 | locus YDL185W, strain tfp1, active compounds read low 0.984 | locus YDL192W, strain arf1, active compounds read low 0.98 | locus YDR001C, strain nth1, active compounds read low 0.957 | locus YDR069C, strain doa4, active compounds read low 0.96 | locus YDR101C, strain arx1, active compounds read low 0.994 | locus YDR137W, strain rgp1, active compounds read low 1 | locus YDR159W, strain sac3, active compounds read low 0.973 | locus YDR162C, strain NBP2, active compounds read low 0.994 | locus YDR195W, strain ref2 0.944 | locus YDR297W, strain sur2, active compounds read low 1 | locus YDR318W, strain mcm21, active compounds read low 0.99 | locus YDR334W, strain swr1, active compounds read low 0.918 | locus YDR335W, strain msn5, active compounds read low 0.973 | locus YDR388W, active compounds read low 0.994 | locus YDR392W, strain spt3, active compounds read low 1.01 | locus YDR502C, strain sam2, active compounds read low 0.983 | locus YEL003W, strain gim4, active compounds read low 0.978 | locus YEL037C, strain rad23, active compounds read low 0.978 | locus YEL061C, strain CIN8 (second series), active compounds read low 0.985 | locus YEL061C, strain CIN8, active compounds read low 0.993 | locus YER015W, strain faa2, active compounds read low 0.986 | locus YER016W, strain bim1, active compounds read low 0.998 | locus YER110C, active compounds read low 0.976 | locus YER111C, strain swi4, active compounds read low 0.987 | locus YER155C, strain BEM2 (second series), active compounds read low 0.99 | locus YER155C, strain BEM2, active compounds read low 0.981 | locus YER167W, strain BCK2, active compounds read low 0.981 | locus YFR010W, strain ubp6, active compounds read low 0.968 | locus YGL078C, strain dbp3, active compounds read low 0.981 | locus YGL086W, strain mad1, active compounds read low 1.01 | locus YGL167C, strain pmr1, active compounds read low 0.996 | locus YGL173C, strain kem1, active compounds read low 1.01 | locus YGL227W, strain vid30, active compounds read low 0.972 | locus YGL240W, strain doc1, active compounds read low 0.995 | locus YGL248W, strain PDE1, active compounds read low 1 | locus YGL253W, strain hxk2, active compounds read low 0.972 | locus YGR135W, strain pre9, active compounds read low 0.986 | locus YGR229C, strain SMI1, active compounds read low 0.982 | locus YGR252W, strain gcn5, active compounds read low 0.991 | locus YHR013C, strain ard1, active compounds read low 1.02 | locus YHR027C, strain rpn1, active compounds read low 0.991 | locus YHR030C, strain SLT2, active compounds read low 0.987 and 0.961 | locus YHR079C, strain IRE1 (second series), active compounds read low 0.997 | locus YHR079C, strain IRE1, active compounds read low 0.966 | locus YHR094C, strain hxt1, active compounds read low 0.99 | locus YHR129C, strain ARP1, active compounds read low 0.988 | locus YHR142W, strain chs7, active compounds read low 0.969 | locus YHR200W, strain rpn10, active compounds read low 0.982 | locus YIL066C, strain RNR3, active compounds read low 1.01 | locus YIL073C, strain SPO22, active compounds read low 1.03 | locus YIL125W, strain kgd1, active compounds read low 0.991 | locus YIR030C, strain dcg1, active compounds read low 0.987 | locus YJL092W, strain hpr5, active compounds read low 0.992 | locus YJL095W, strain BCK1 (second series), active compounds read low 0.956 | locus YJL095W, strain BCK1, active compounds read low 1.03 and 0.975 | locus YJL115W, strain asf1, active compounds read low 0.965 | locus YJL129C, strain trk1, active compounds read low 0.941 | locus YJL134W, strain LCB3, active compounds read low 0.986 | locus YJL154C, strain vps35, active compounds read low 0.961 | locus YJL164C, strain tpk1, active compounds read low 1.03 | locus YJL166W, strain qcr8, active compounds read low 0.978 | locus YJL168C, strain set2, active compounds read low 0.992 | locus YJL187C, strain SWE1 (second series), active compounds read low 1 | locus YJR043C, strain POL32, active compounds read low 0.994 | locus YJR066W, strain TOR1, active compounds read low 0.923
